SW480 rerep: DNA re-replication induction in SW480 cells. AID 624297. Potency, µM (top dose mostly 46.1 µM), without a hit: top-dose re-replication activation, usual class: activators. SW480 DNA re-replication, Hoechst DNA content imaging, 48 h. actives 1.8% (n = 340,000); note: % of control where 0% means no effect; nearly all actives have a fitted effect of over 55% in size
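250 cells/well; 23 nL cpd via pin tool; 48 hr, 37 C, 5% CO2; Hoechst 40 min; imager read of total nuclear intensity, ex 405/em 500-530 nm.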
KB-V1 cytotox: KB-V1 MDR subline cytotoxicity. actives 3.4% (n = 400,000). AID 1347076. KB-V1 MDR cells viability, CellTiter-Glo, 72 h. Potency, µM (titrated, usually from 46.1 µM), hits mostly cytotoxic; note: % is set by controls: 0 for no effect and ±100 for the full control effect; nearly all actives have a fitted effect of over 60% in size
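Compound-treated KB-V1 multidrug-resistant cells, 72 h, 37 degrees C; viability by CellTiter-Glo. Fitted qHTS curves give the values.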
KB-3-1 tox: kills parental KB-3-1 adenocarcinoma cells | AID 1347075 | Potency, µM (titrated, usually from 46.1 µM), hits mostly cytotoxic | actives 1.4% (n = 400,000) | KB-3-1 viability, CellTiter-Glo ATP luminescence, 72 h; note: % is set by controls: 0 for no effect and ±100 for the full control effect; nearly all actives have a fitted effect of over 60% in size
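Viability of parental KB-3-1 cells, measured by CellTiter-Glo luminescence, followed a 72 h incubation at 37 °C with pinned compounds in phenol-red-free DMEM containing 10% FBS.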
HT1080 IDH1KD tx: kills HT-1080 cells with IDH1 knockdown | HT-1080 IDH1 knockdown viability, ATP luminescence, 48 h | Potency, µM (highest dose often 46.1 µM), for inactives: at the highest dose activity, negative = toxicity, usual class: cytotoxic | actives 2% (n = 360,000) | AID 686971;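 note: 0% = DMSO wells and -100% = cell-free medium wells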
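IDH1KD HT-1080 cells, 750/well, RPMI + 5% FBS; compound pinned after 2 h settling; 48 h, 37 °C; CellTiter-Glo luminescence; % activity normalised to DMSO and no-cell wells; curves fitted, classed by r2 and efficacy.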
MCF10A rerep: inducers of DNA re-replication in MCF 10A breast cells; MCF 10A DNA re-replication, Hoechst nuclear intensity, 48 h; AID 624296; actives 2.9% (n = 350,000); Potency, µM (top dose mostly 46.1 µM), inactives show at the highest dose activity, positive = re-replication, most hits filed as activators; note: % of control where 0% means no effect; nearly all actives have a fitted effect of over 50% in size
HT1080-NT tox: kills 2HG-producing HT-1080-NT fibrosarcoma cells; HT-1080-NT fibrosarcoma viability, CellTiter-Glo ATP luminescence, 48 h; Potency, µM (series often up to 46.1 µM), for inactives: at the highest dose activity, negative = less viability, hits mostly cytotoxic; actives 1.6% (n = 360,000); AID 686970;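 note: NT is the 2HG producing partner of a matched IDH1 knockdown line; 0% = DMSO-treated cells and -100% = media-only wells without cells; nearly all actives have a fitted effect of over 55% in size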
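Compounds were tested in concentration-response format on HT-1080-NT cells for 48 hours at 37 degrees C. Cell viability came from CellTiter-Glo luminescence; curves were classified by r2, response magnitude and activity.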
Numbers without * were called inactive; i = inactive; ? = inconclusive; nt = not tested or not shown; ! = a repeat was not active. This is a sample that favours compounds with a hit; in the whole collection about 7.9% have one here. Calls come from the whole dose curve; as a rule, active = well fitted curve in the direction sought with a large enough effect; inconclusive = small, poorly fitted or top-dose-only effect, or another doubt; inactive = no such curve, though single readings can be large; an effect the other way counts as inactive or inconclusive. Potency is the fitted concentration of half-maximal effect.

SMILES	SW480 rerep	KB-V1 cytotox	KB-3-1 tox	HT1080 IDH1KD tx	MCF10A rerep	HT1080-NT tox
COc1cc(-c2ccno2)ccc1S(=O)(=O)N1CCN(c2cccc(Cl)c2)CC1	nt	i	i	nt	nt	nt
CCOc1cc2c3c(c1)C(C)=CC(C)(C)N3C(=O)C2=O	?	?	21µM*	?	?	4.6µM*
COC(=O)c1c(NC(=O)C(Cl)Cl)sc2c1C(C(=O)OC)CC2 (stereo unspecified)	?	i	i	-10%	8.2µM*	3%
COCCc1ccc(OC2(C)CCN(Cc3cccn3-c3nccs3)C2)cc1 (stereo unspecified)	nt	i	?	-29%	nt	?
COc1cc(-c2ccc3ncnc(NCc4cccs4)c3c2)cc(OC)c1OC	nt	i	i	nt	nt	nt
COc1nnc(-c2ccc(C)cc2)c2ccccc12	6%	i	i	-9%	2%	-11%
Cc1ccc(C)c(NC(=O)COC(=O)c2cc(=O)c3ccccc3o2)c1	-11%	i	i	18%	9%	17%
O=C(C[N+]12CN3CN(CN(C3)C1)C2)c1ccc(Br)cc1	nt	i	i	nt	nt	nt
CN1CCN(C(=O)CCN2C(=O)/C(=C/c3ccccc3Cl)SC2=S)CC1	?	?	?	?	5.8µM*	?
COc1ccc(C(CNC(=O)c2ccc3c(c2)OCCO3)N(C)C)cc1 (stereo unspecified)	10%	?	i	5%	2%	2%
O=C(Nc1cccnc1)c1ccc(Br)s1	19%	?	i	10µM*	2%	?
COC(=O)CC(=O)CSc1nc2c(cc1C#N)CCC2	?	?	i	?	1.6µM*	?
Cc1ccc(-c2cc(C(=O)N3CCOCC3)c3ccccc3n2)cc1	-1%	i	i	-9%	9%	-19%
C=CCn1c(=N)c(C(=O)NCCCOC)cc2c(=O)n3ccccc3nc21	1.3µM*	i	i	7%	2.1µM*	-2%
O=C(CNC(=O)c1cc(-c2ccccc2)nn1-c1ccccc1)Nc1ccccc1Br	-24%	i	i	1%	12µM*	-1%
CCC(=O)Nc1nonc1-c1nc2ccccc2n1Cc1cccc2ccccc12	7.3µM*	?	0.92µM*	0.73µM*	0.37µM*	?
Cc1cc2nc(C(C)(C)C)c(Cc3ccsc3)n2c(C)c1Br	nt	i	i	?	nt	29µM*
CNC[C@@H](CC1CCCCC1)NC[C@H](CC(C)C)NCCc1cccc(C(F)(F)F)c1	?	?	?	?	7.3µM*	23µM*
CCOC(=O)C1=C(CN(C)Cc2ccccc2)NC(=O)NC1c1ccc(OC(C)C)cc1 (stereo unspecified)	nt	i	i	nt	nt	nt
O=C(Nc1nc(-c2ccccc2)cs1)C1CCCN(S(=O)(=O)c2cccc([N+](=O)[O-])c2)C1 (stereo unspecified)	-1%	i	i	-1%	8%	-15%
CCN1C(=O)CSC1=Nc1ccc(C(=O)O)cc1	7%	i	i	12%	-13%	11%
CN1C(=O)C[C@@H](C(=O)N[C@@H](Cc2cnc[nH]2)C(=O)N2CCC[C@H]2C(N)=O)NC1=O	-1%	nt	nt	nt	4%	nt
C=Cc1ccc(Cn2c(=O)n(-c3cccc(C)c3)c(=O)c3c2c2cc(C)ccc2n3C)cc1	nt	i	i	nt	nt	nt
Cc1cc(C)c(NC(=O)CSc2nnc(CN3CCOCC3)n2C)c(C)c1	29µM*	i	i	3%	-3%	10%
CCCCn1c(N)c(N(CCOC)C(=O)c2ccco2)c(=O)[nH]c1=O	-7%	i	i	0%	-2%	2%
SMILES	SW480 rerep	KB-V1 cytotox	KB-3-1 tox	HT1080 IDH1KD tx	MCF10A rerep	HT1080-NT tox
CCSC(N)=Nc1ccc(C(F)(F)F)cc1	nt	nt	nt	18%	nt	22%
Cc1ccc(-c2nn3c(C)nnc3s2)cc1NC(=O)c1ccc(Br)o1	0%	i	i	5%	0%	5%
O=C1N/C(=C\c2ccc(O)cc2)C(=O)c2ccccc21	13µM*	i	?	18µM*	3.2µM*	?
CC1Cc2ccccc2N1C(=O)c1cc2sccc2n1Cc1ccc(F)cc1 (stereo unspecified)	?	21µM*	?	-10%	?	-5%
CSCCC(NC(=O)c1ccccc1Cl)C(=O)Nc1ccc(C)c(S(=O)(=O)N2CCOCC2)c1 (stereo unspecified)	?	i	i	7%	-2%	0%
C[C@@H](CSc1ccccc1)CN1CC[C@H](C(C)(C)C)CCC1=O	-6%	18µM*!	?	17%	?	0%
Cc1cc(CC(=O)O)n(C)c1C(=O)c1ccc(Cl)cc1	-53%	i	i	-4%	30µM*!	0%
COc1ccc(N2C(=O)C(CC(=O)O)S/C2=N\N=C\c2cccs2)cc1 (stereo unspecified)	-4%	i	i	18%	3%	18%
COc1ccc(C(=O)NCCNc2nc3ccc(C)cc3cc2C#N)cc1	?	i	i	0%	21µM*	1%
CCOC(=O)/C(C#N)=C/Nc1ccsc1C(=O)OC	11%	i	i	8%	5%	11%
COc1ccc(NC(=O)C2Cc3c(-c4cccc(NC(C)=O)c4)ccnc3O2)cc1 (stereo unspecified)	nt	?	4.1µM*	?	nt	?
O=C(Nc1ccc(Br)cc1F)c1cnn2c1NC(=C1CC1)C=C2C(F)F	nt	i	i	nt	nt	nt
O=C(CCl)Nc1cc(-c2ccccc2)nn1-c1ccccc1	?	7.3µM*	?	1.6µM*	?	5µM*
O=C(Cn1ncc2c1-c1ccccc1OC2)N1CCN(Cc2ccccc2)CC1	-3%	i	i	-3%	-2%	-4%
COc1cc(C(=O)OC2CC3CCC2(C)C3(C)C)ccc1OC(C)=O (stereo unspecified)	?	?	i	-9%	15µM*	1%
COC(=O)[C@H](C)NC(=O)Nc1ccc(OC)cc1OC	3%	i	i	4%	-1%	7%
O=C(N[C@@H](Cc1ccccc1)C(=O)NC1CCCCCC1)c1ccco1	1%	5.2µM*	?	-21%	-4%	-20%
